Measured values: PubChem BioAssay AID1159580 (chemical genetic matrix, 2015)
About 2,000 (36%) of roughly 5,500 compounds were called active. Roughly 18% stayed inconclusive and do not appear here. No stated cut-off is given here; in the data, active means normalized growth mostly below about 0.91 (no sharp cut-off); inconclusive means no clear call, values can overlap the other calls; inactive means mostly above about 0.92. This is one part of the list.

Test: chemical genetic growth profiling, strain panel (AID 1159580);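 further: tested at 20 µM; growth read once vehicle control cultures reached saturation at 30 °C; 1 = growth at the plate median or of vehicle wells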
Details: growth OD

Measured: normalized growth

NC(=NCCC[C@H](N)C(=O)O)N[N+](=O)[O-]
inactive: S. cerevisiae deletion strains, locus YJL187C, strain SWE1 (second series), stronger effect = lower value 0.983 | S. cerevisiae deletion strains, locus YJR043C, strain POL32, stronger effect = lower value 0.995 | S. cerevisiae deletion strains, locus YKL009W, strain mrt4, stronger effect = lower value 1 | S. cerevisiae deletion strains, locus YKL068W, stronger effect = lower value 0.997 | S. cerevisiae deletion strains, locus YKL085W, strain MDH1 (second series), stronger effect = lower value 0.982 | S. cerevisiae deletion strains, locus YKL085W, strain MDH1, stronger effect = lower value 0.982 | S. cerevisiae deletion strains, locus YKL160W, strain elf1, stronger effect = lower value 1.01 | S. cerevisiae deletion strains, locus YKL190W, strain CNB1, stronger effect = lower value 0.99 | S. cerevisiae deletion strains, locus YKR001C, strain vps1, stronger effect = lower value 0.98 | S. cerevisiae deletion strains, locus YKR026C, strain gcn3, stronger effect = lower value 1.01 | S. cerevisiae deletion strains, locus YKR091W, strain srl3, stronger effect = lower value 1.02 | S. cerevisiae deletion strains, locus YLL001W, strain dnm1, stronger effect = lower value 1.02 | S. cerevisiae deletion strains, locus YLL026W, stronger effect = lower value 1.02 | S. cerevisiae deletion strains, locus YLL041C, strain sdh2, stronger effect = lower value 1.02 | S. cerevisiae deletion strains, locus YLR027C, strain aat2, stronger effect = lower value 1.03 | S. cerevisiae deletion strains, locus YLR039C, strain RIC1, stronger effect = lower value 0.971 | S. cerevisiae deletion strains, locus YLR058C, strain SHM2, stronger effect = lower value 1.01 | S. cerevisiae deletion strains, locus YLR102C, strain apc9, stronger effect = lower value 1.01 | S. cerevisiae deletion strains, locus YLR221C, strain rsa3, stronger effect = lower value 0.985 | S. cerevisiae deletion strains, locus YLR258W, strain gsy2, stronger effect = lower value 1.02 | S. cerevisiae deletion strains, locus YLR262C, strain YPT6 (second series), stronger effect = lower value 1.04 | S. cerevisiae deletion strains, locus YLR262C, strain YPT6, stronger effect = lower value 1.06 | S. cerevisiae deletion strains, locus YLR268W, strain sec22, stronger effect = lower value 1 | S. cerevisiae deletion strains, locus YLR320W, strain mms22, stronger effect = lower value 1.03 | S. cerevisiae deletion strains, locus YLR330W, strain CHS5, stronger effect = lower value 1.01 | S. cerevisiae deletion strains, locus YLR342W, strain FKS1 (second series), stronger effect = lower value 1.03 | S. cerevisiae deletion strains, locus YLR342W, strain FKS1, stronger effect = lower value 1.02 | S. cerevisiae deletion strains, locus YLR357W, strain rsc2, stronger effect = lower value 1.06 | S. cerevisiae deletion strains, locus YLR370C, strain arc18, stronger effect = lower value 1.02 | S. cerevisiae deletion strains, locus YLR371W, strain rom2, stronger effect = lower value 0.997 | S. cerevisiae deletion strains, locus YLR384C, strain iki3, stronger effect = lower value 1.03 | S. cerevisiae deletion strains, locus YLR418C, strain cdc73, stronger effect = lower value 1.04 | S. cerevisiae deletion strains, locus YML016C, strain PPZ1, stronger effect = lower value 1 | S. cerevisiae deletion strains, locus YML032C, strain rad52, stronger effect = lower value 0.989 | S. cerevisiae deletion strains, locus YML120C, strain ndi1, stronger effect = lower value 1.02 | S. cerevisiae deletion strains, locus YML124C, strain tub3, stronger effect = lower value 1 | S. cerevisiae deletion strains, locus YMR058W, strain fet3, stronger effect = lower value 1.04 | S. cerevisiae deletion strains, locus YMR078C, strain ctf18, stronger effect = lower value 0.997 | S. cerevisiae deletion strains, locus YMR125W, strain sto1, stronger effect = lower value 1.01 | S. cerevisiae deletion strains, locus YMR129W, stronger effect = lower value 1.02 | S. cerevisiae deletion strains, locus YMR205C, strain PFK2, stronger effect = lower value 1.03 | S. cerevisiae deletion strains, locus YMR223W, strain ubp8, stronger effect = lower value 1.05 | S. cerevisiae deletion strains, locus YMR231W, strain pep5, stronger effect = lower value 1.01 | S. cerevisiae deletion strains, locus YMR307W, strain GAS1, stronger effect = lower value 0.982 | S. cerevisiae deletion strains, locus YNL067W, strain RPL9B, stronger effect = lower value 0.973 | S. cerevisiae deletion strains, locus YNL071W, strain lat1, stronger effect = lower value 1.01 | S. cerevisiae deletion strains, locus YNL128W, strain TEP1, stronger effect = lower value 1.01 | S. cerevisiae deletion strains, locus YNL153C, strain GIM3, stronger effect = lower value 0.975 | S. cerevisiae deletion strains, locus YNL209W, strain ssb2, stronger effect = lower value 1.03 | S. cerevisiae deletion strains, locus YNL233W, strain BNI4, stronger effect = lower value 0.968 | S. cerevisiae deletion strains, locus YNL248C, strain rpa49, stronger effect = lower value 1.01 | S. cerevisiae deletion strains, locus YNL271C, strain bni1, stronger effect = lower value 1.01 | S. cerevisiae deletion strains, locus YNL298W, strain CLA4, stronger effect = lower value 1.01 | S. cerevisiae deletion strains, locus YNL307C, strain MCK1, stronger effect = lower value 1.01 | S. cerevisiae deletion strains, locus YNL322C, strain KRE1 (second series), stronger effect = lower value 1.03 | S. cerevisiae deletion strains, locus YNL322C, strain KRE1, stronger effect = lower value 0.994 | S. cerevisiae deletion strains, locus YNR049C, strain mso1, stronger effect = lower value 1.02 | S. cerevisiae deletion strains, locus YNR052C, strain pop2, stronger effect = lower value 1.01 | S. cerevisiae deletion strains, locus YOL006C, strain TOP1, stronger effect = lower value 0.974 | S. cerevisiae deletion strains, locus YOL012C, strain htz1 2.01 | S. cerevisiae deletion strains, locus YOL147C, strain pex11, stronger effect = lower value 1 | S. cerevisiae deletion strains, locus YOR001W, strain rrp6, stronger effect = lower value 1.04 | S. cerevisiae deletion strains, locus YOR061W, strain CKA2, stronger effect = lower value 1 | S. cerevisiae deletion strains, locus YOR069W, strain VPS5, stronger effect = lower value 1.01 | S. cerevisiae deletion strains, locus YOR070C, strain gyp1, stronger effect = lower value 1.02 | S. cerevisiae deletion strains, locus YOR080W, strain dia2, stronger effect = lower value 1.02 | S. cerevisiae deletion strains, locus YOR083W, strain WHI5, stronger effect = lower value 1.03 | S. cerevisiae deletion strains, locus YOR106W, strain vam3, stronger effect = lower value 1.05 | S. cerevisiae deletion strains, locus YOR136W, strain idh2, stronger effect = lower value 0.997 | S. cerevisiae deletion strains, locus YOR144C, strain elg1, stronger effect = lower value 1 | S. cerevisiae deletion strains, locus YOR184W, strain ser1, stronger effect = lower value 1.02 | S. cerevisiae deletion strains, locus YOR265W, strain rbl2, stronger effect = lower value 1.02 | S. cerevisiae deletion strains, locus YOR270C, strain vph1, stronger effect = lower value 1.04 | S. cerevisiae deletion strains, locus YOR290C, strain snf2, stronger effect = lower value 1.02 | S. cerevisiae deletion strains, locus YOR316C, strain cot1, stronger effect = lower value 1.01 | S. cerevisiae deletion strains, locus YPL051W, strain arl3, stronger effect = lower value 1.02 | S. cerevisiae deletion strains, locus YPL055C, strain LGE1, stronger effect = lower value 0.95 | S. cerevisiae deletion strains, locus YPL078C, strain atp4, stronger effect = lower value 1.03 | S. cerevisiae deletion strains, locus YPL106C, strain sse1, stronger effect = lower value 1.04 | S. cerevisiae deletion strains, locus YPL240C, strain hsp82, stronger effect = lower value 1.01 | S. cerevisiae deletion strains, locus YPL241C, strain CIN2, stronger effect = lower value 1 | S. cerevisiae deletion strains, locus YPR119W, strain clb2, stronger effect = lower value 0.997 | S. cerevisiae deletion strains, locus YPR141C, strain kar3, stronger effect = lower value 0.998 | S. cerevisiae deletion strains, locus YPR163C, strain tif3, stronger effect = lower value 0.997 | S. cerevisiae deletion strains, locus YPR167C, strain met16, stronger effect = lower value 0.999 | S. cerevisiae deletion strains, strain wtn01, stronger effect = lower value 1 | S. cerevisiae strains, strain wild type, stronger effect = lower value 1
